hgDAF-12 ag: agonists of H. glycines DAF-12 nuclear receptor | HEK293 GAL4-hgDAF12 UAS-luciferase reporter, agonist luminescence; normalized to butyrate control | activation, % at 6.8 µM | 370,000 tested, 1.8% active | AID 687014;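 active = activation above a cutoff set at the mean of all screened compounds plus 3 SD, cut at about 10% in these data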;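 note: 0% = DMSO wells and 100% = sodium butyrate wells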
DAX1 inh-1: inhibitors of DAX1 repression of SF-1 activated StAR promoter; HEK293T StAR-luciferase reporter, SF-1/DAX-1 repression relief; AID 652010; inhibition, % at 6.8 µM; 370,000 tested, 1.1% active;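 active = inhibition above the mean over all tested compounds plus 3 SD, cut at about 3.6% in these data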;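 note: 0% = DAX-1 cells with DMSO and 100% = cells lacking DAX-1 with DMSO; higher inhibition means more luminescence from relief of DAX-1 repression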
DAX1 inh-2: inhibits human nuclear receptor DAX1; P51843; HEK293 Gal4-DAX1 luciferase reporter, luminescence; inhibition, % at 6.75 µM; 340,000 tested, 0.99% active;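 active = inhibition above the mean over all tested compounds plus 3 SD, cut at about 4.2% in these data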;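 note: 0% = DAX1-transfected cells with DMSO and 100% = empty-vector control cells with DMSO; inhibition shows as a rise in luminescence from relieved DAX1 repression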
AHR activator: human AHR activation; P35869; AHR-responsive luciferase reporter cells, luminescence; activation, % at 5 µM; 320,000 tested, 2.5% active; AID 2796; in the data active = activation above about 47%;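 note: 0% = vehicle wells and 100% = reference agonist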
ssDAF12 agonist: activates DAF-12 receptor from parasite S. stercoralis. 370,000 tested, 1% active. activation, % at 6.8 µM. HEK293 ssDAF-12/GRIP1 lit1-tk-luc reporter, luminescence; % of 3 µM dafachronic acid response;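 active = activation above the mean over all tested compounds plus 3 SD, cut at about 0.9% in these data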;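 note: 0% = DMSO-only wells and 100% = 3 µM delta7-dafachronic acid wells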
hcDAF-12 act: activators of H. contortus DAF-12 nuclear receptor | activation, % at 6.8 µM | HEK293 hcDAF-12 lit1-tk-luc reporter, luminescence; 0% DMSO, 100% Δ7-dafachronic acid | 370,000 tested, 1.4% active | AID 652067;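 active = activation above the mean of all tested compounds plus 3 SD, cut at about 5.5% in these data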;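 note: 100% = response to 3 µM Δ7-dafachronic acid high control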
An asterisk follows results filed as active; · = no result given; ! = not active in a repeat. This is a sample that favours compounds with a hit; in the whole collection about 5.7% have one here.

SMILES	hgDAF-12 ag	DAX1 inh-1	DAX1 inh-2	AHR activator	ssDAF12 agonist	hcDAF-12 act
CC1CN(c2nc3ccccc3cc2-c2ccccc2)CC(C)O1 (centres undefined)	0.7	-0.2	1.4	-1.0	-1.5	-1.6
Cc1ccccc1C(=O)NC1CCN(Cc2ccccc2)CC1	0.2	0.2	0.2	2.6	1.4*	0.7
CC(C)c1ccccc1-n1cc[nH]c1=S	-1.7	0.6	-0.3	0.6	-0.8	-1.2
NC(=O)c1ccccc1NC(=O)/C=C/c1ccccc1	11.4*	3.4	0.4	24.4	-0.2	2.0
COCc1ccc(C(=O)N(C)CC2CCCN(CCc3ccc(Cl)cc3)C2)o1 (centres undefined)	-2.3	-0.1	-0.2	-1.0	-1.2	-1.2
C[C@@H](OC(=O)N(C)Cc1ccccc1)[C@H]1O[C@]2(C)CCCC[C@H]1O2	1.2	-0.4	1.9	1.5	-1.7	2.7
COc1ccccc1NC(=O)CC1CCCC1	1.1	-0.1	0.5	-1.9	-0.2	0.0
Cc1ccc(N(CC(=O)N2CCCCC2)S(=O)(=O)c2ccc(C)cc2)cc1	-0.4	-1.1	4.6*	-1.6	-0.8	-1.7
Nn1cc(-c2ccccc2)nc1SCC(=O)Nc1ccc2c(c1)OCO2	-1.8	-0.5	0.0	68.5*	-2.1	-1.5
COc1cc(OC)c(C(=O)Nc2ccc3ccccc3c2)cc1OC	·	·	5.2*	28.4	·	·
COc1ccc(NC(=O)c2cc(C(C)C)on2)c(OC)c1	8.3	3.1	0.7	2.5	-0.6	6.4*
CCC(C)Nc1nc(-c2ccc3c(c2)NC(=O)CO3)cs1 (centres undefined)	-0.4	0.8	0.6	62.7*	-0.5	-1.1
O=C(c1cc(COc2ccc3ncccc3c2)on1)N1CCCCCC1	-4.1	-3.6	-2.0	-0.3	-2.8	-3.4
CCSc1nnc(NC(=O)c2cccc3ccccc23)s1	0.2	-0.3	0.2	51.9*	-0.9	-0.6
C=CCSc1n[nH]c(-c2ccc(OC)cc2)n1	12.1*	2.0	2.2	11.4	-0.5	3.5
Cn1c(N)c(C(=O)COC(=O)CSc2ccccc2)c(=O)n(C)c1=O	0.6	0.2	8.5*	-0.6	-0.8	-1.9
COc1ccc(CNC(=O)CCCN2C(=O)NC3(CCCC3)C2=O)cc1	-0.1	0.7	-0.2	-0.3	-1.4	-0.6
CCNc1ccc(C(=O)OCC(=O)NCCN2C(=O)CSC2=O)cc1[N+](=O)[O-]	2.0	0.6	1.3	0.8	-2.0	-0.1
O=C(c1cc(-c2ccccc2O)on1)N1CCc2ccccc2C1	5.6	2.1	0.7	-1.0	-0.7	-1.3
O=C(Nc1cccc(NC(=O)c2cc([N+](=O)[O-])ccc2Cl)n1)c1cc([N+](=O)[O-])ccc1Cl	·	·	2.2	-0.4	·	·
C=CCOC(=O)C1=C(C)NC(SCC(=O)NC(=O)OCC)=C(C#N)C1c1cccnc1 (centres undefined)	-0.7	-0.1	5.3*!	8.2	-1.3	-1.7
C=CCOC(=O)/C(=C/c1cccc2ccccc12)NC(=O)c1ccccc1	2.8	0.0	4.3*	12.7	-1.1	-0.2
O=C(C1CCN(S(=O)(=O)c2cccc3cccnc23)CC1)N1CCc2ccccc21	-3.5	0.1	-1.0	0.1	-0.9	-1.6
COc1ccccc1NS(=O)(=O)c1cccc(C(=O)NCC(c2ccccc2OC)N2CCCC2)c1 (centres undefined)	0.1	4.3*	2.2	2.4	-0.8	0.4
N#C/C(=C\c1cccc2ccccc12)c1nn(-c2ccccc2)c(N)c1C#N	·	·	·	55.8*	·	·
SMILES	hgDAF-12 ag	DAX1 inh-1	DAX1 inh-2	AHR activator	ssDAF12 agonist	hcDAF-12 act
O=C(Cc1cccs1)N(c1ccc(F)cc1)C1(C(=O)NC2CCCCC2)CCCC1	-2.5	-0.1	-0.5	-2.5	-1.1	-0.2
Cc1cc(C)cc(N=C2NC(=O)/C(=C/c3cccs3)S2)c1	-1.9	-0.9	1.3	55.6*	-1.6	-1.6
Cc1c(Cl)cccc1NS(=O)(=O)c1cccc2nsnc12	1.7	0.1	-0.2	5.1	-0.9	-1.0
O=C(NCCCN1CCOCC1)c1cc(S(=O)(=O)N2CCOCC2)c(Cl)cc1Cl	-0.7	0.4	1.7	-0.7	0.1	-1.4
COc1ccc(N2CCN(c3oc(COc4ccccc4Cl)nc3C#N)CC2)cc1	1.2	-1.0	-0.7	5.6	-0.2	-0.1
CCOC(=O)N1CCN(C(=O)c2cnsn2)CC1	-2.2	-0.4	0.6	0.9	-0.7	0.9
c1ccc2c(c1)OCCOCCOc1ccccc1OCCOCCO2	-0.1	-0.6	-1.4	64.2*	-1.5	-0.2
Cc1cccc(NC(=O)CNC(=O)c2ccc3c(c2)OCO3)n1	2.3	-1.1	0.1	50.1*	-1.2	-1.7
CN(CC(=O)Nc1ccc(N2CCOCC2)cc1)CC(=O)Nc1ccc(N2CCOCC2)cc1	1.2	-1.3	1.1	51.7*	-1.4	-1.9
COC(=O)COc1ccc(S(=O)(=O)N2CCN(c3ccc(OC)cc3)CC2)cc1	-1.8	-0.1	-1.8	1.6	-1.9	-1.2
c1ccc(-c2csc(-n3cnnn3)n2)cc1	3.0	-0.7	1.8	-6.3	-1.4	-0.5
O=C(O)CCC(NC(=O)c1cncc(O)c1)C(=O)O (centres undefined)	-0.6	0.4	0.2	0.0	-1.1	-0.4
COc1ccc(C)cc1NC(=O)C(OC(=O)c1ccc([N+](=O)[O-])o1)c1ccccc1 (centres undefined)	-5.4	-0.7	-0.6	47.2*	-0.5	-1.5
CC(=O)Nc1cccc(OCC(=O)NC(C)C(C)C)c1 (centres undefined)	2.1	0.3	-0.4	-2.3	-1.3	0.3
COc1ccc2[nH]c(C(=O)Nc3ncc(C)cc3Br)cc2c1	0.1	-0.1	-0.5	2.8	-0.9	-1.5
COc1ccc(/C=N/Nc2ccc(C(=O)O)cc2)c(OC)c1OC	4.6	0.5	2.2	5.5	-0.9	1.3
Nc1nc2ccccc2n1C(=O)c1ccccc1	12.3*	3.2	-0.6	10.4	-0.1	5.6*
CN(C)/C=C/C(=O)c1cnc(-c2cccc(Cl)c2)s1	-1.8	1.1	2.5	3.9	-1.3	1.0
